According to paper PMC12529666, “Dysregulation of AGO2-miRNA dynamics underlies the AGO2-associated Lessel–Kreienkamp syndrome”:

B1: ATACCCCG (ssRNA)
RNA 1: GAGUUCUACAGUCCGACGAUCCCAACAUACCCCGCACCUGGAAUUCUCGGGUGCCAA
RNA 2: UGGAGUGUGACAAUGGUGUUUG
DNA 1: GATCGTCGGACTGTAGAACTC
DNA 2: TTGGCACCCGAGAATTCCA
modifications: constant regions annealed to DNA blockers; guide miR-122 5' phosphate
B2: ATACCTTA (ssRNA)
RNA 1: GAGUUCUACAGUCCGACGAUCCCAACAUACCUUACACCUGGAAUUCUCGGGUGCCAA
RNA 2: UGGAGUGUGACAAUGGUGUUUG
DNA 1: GATCGTCGGACTGTAGAACTC
DNA 2: TTGGCACCCGAGAATTCCA
modifications: constant regions annealed to DNA blockers; guide miR-122 5' phosphate
B3: ATACCTTG (ssRNA)
RNA 1: GAGUUCUACAGUCCGACGAUCCCAACAUACCUUGCACCUGGAAUUCUCGGGUGCCAA
RNA 2: UGGAGUGUGACAAUGGUGUUUG
DNA 1: GATCGTCGGACTGTAGAACTC
DNA 2: TTGGCACCCGAGAATTCCA
modifications: constant regions annealed to DNA blockers; guide miR-122 5' phosphate
B4: ATATTTCG (ssRNA)
RNA 1: GAGUUCUACAGUCCGACGAUCCCAACAUAUUUCGCACCUGGAAUUCUCGGGUGCCAA
RNA 2: UGGAGUGUGACAAUGGUGUUUG
DNA 1: GATCGTCGGACTGTAGAACTC
DNA 2: TTGGCACCCGAGAATTCCA
modifications: constant regions annealed to DNA blockers; guide miR-122 5' phosphate
B5: ATGCCTCG (ssRNA)
RNA 1: GAGUUCUACAGUCCGACGAUCCCAACAUGCCUCGCACCUGGAAUUCUCGGGUGCCAA
RNA 2: UGGAGUGUGACAAUGGUGUUUG
DNA 1: GATCGTCGGACTGTAGAACTC
DNA 2: TTGGCACCCGAGAATTCCA
modifications: constant regions annealed to DNA blockers; guide miR-122 5' phosphate
B6: ATGTTCTG (ssRNA)
RNA 1: GAGUUCUACAGUCCGACGAUCCCAACAUGUUCUGCACCUGGAAUUCUCGGGUGCCAA
RNA 2: UGGAGUGUGACAAUGGUGUUUG
DNA 1: GATCGTCGGACTGTAGAACTC
DNA 2: TTGGCACCCGAGAATTCCA
modifications: constant regions annealed to DNA blockers; guide miR-122 5' phosphate
B7: GTACCTTA (ssRNA)
RNA 1: GAGUUCUACAGUCCGACGAUCCCAACGUACCUUACACCUGGAAUUCUCGGGUGCCAA
RNA 2: UGGAGUGUGACAAUGGUGUUUG
DNA 1: GATCGTCGGACTGTAGAACTC
DNA 2: TTGGCACCCGAGAATTCCA
modifications: constant regions annealed to DNA blockers; guide miR-122 5' phosphate
B8: GTATCTCG (ssRNA)
RNA 1: GAGUUCUACAGUCCGACGAUCCCAACGUAUCUCGCACCUGGAAUUCUCGGGUGCCAA
RNA 2: UGGAGUGUGACAAUGGUGUUUG
DNA 1: GATCGTCGGACTGTAGAACTC
DNA 2: TTGGCACCCGAGAATTCCA
modifications: constant regions annealed to DNA blockers; guide miR-122 5' phosphate
B9: GTATCTTA (ssRNA)
RNA 1: GAGUUCUACAGUCCGACGAUCCCAACGUAUCUUACACCUGGAAUUCUCGGGUGCCAA
RNA 2: UGGAGUGUGACAAUGGUGUUUG
DNA 1: GATCGTCGGACTGTAGAACTC
DNA 2: TTGGCACCCGAGAATTCCA
modifications: constant regions annealed to DNA blockers; guide miR-122 5' phosphate
B10: GTATTTTG (ssRNA)
RNA 1: GAGUUCUACAGUCCGACGAUCCCAACGUAUUUUGCACCUGGAAUUCUCGGGUGCCAA
RNA 2: UGGAGUGUGACAAUGGUGUUUG
DNA 1: GATCGTCGGACTGTAGAACTC
DNA 2: TTGGCACCCGAGAATTCCA
modifications: constant regions annealed to DNA blockers; guide miR-122 5' phosphate
B11: GTGTTTCG (ssRNA)
RNA 1: GAGUUCUACAGUCCGACGAUCCCAACGUGUUUCGCACCUGGAAUUCUCGGGUGCCAA
RNA 2: UGGAGUGUGACAAUGGUGUUUG
DNA 1: GATCGTCGGACTGTAGAACTC
DNA 2: TTGGCACCCGAGAATTCCA
modifications: constant regions annealed to DNA blockers; guide miR-122 5' phosphate
B12: GTGTCCCG (ssRNA)
RNA 1: GAGUUCUACAGUCCGACGAUCCCAACGUGUCCCGCACCUGGAAUUCUCGGGUGCCAA
RNA 2: UGGAGUGUGACAAUGGUGUUUG
DNA 1: GATCGTCGGACTGTAGAACTC
DNA 2: TTGGCACCCGAGAATTCCA
modifications: constant regions annealed to DNA blockers; guide miR-122 5' phosphate
B13: GCATTCTG (ssRNA)
RNA 1: GAGUUCUACAGUCCGACGAUCCCAACGCAUUCUGCACCUGGAAUUCUCGGGUGCCAA
RNA 2: UGGAGUGUGACAAUGGUGUUUG
DNA 1: GATCGTCGGACTGTAGAACTC
DNA 2: TTGGCACCCGAGAATTCCA
modifications: constant regions annealed to DNA blockers; guide miR-122 5' phosphate
B14: GTATTTCG (ssRNA)
RNA 1: GAGUUCUACAGUCCGACGAUCCCAACGUAUUUCGCACCUGGAAUUCUCGGGUGCCAA
RNA 2: UGGAGUGUGACAAUGGUGUUUG
DNA 1: GATCGTCGGACTGTAGAACTC
DNA 2: TTGGCACCCGAGAATTCCA
modifications: constant regions annealed to DNA blockers; guide miR-122 5' phosphate
B15: GTGTTCTA (ssRNA)
RNA 1: GAGUUCUACAGUCCGACGAUCCCAACGUGUUCUACACCUGGAAUUCUCGGGUGCCAA
RNA 2: UGGAGUGUGACAAUGGUGUUUG
DNA 1: GATCGTCGGACTGTAGAACTC
DNA 2: TTGGCACCCGAGAATTCCA
modifications: constant regions annealed to DNA blockers; guide miR-122 5' phosphate
B16: ATGCTCTG (ssRNA)
RNA 1: GAGUUCUACAGUCCGACGAUCCCAACAUGCUCUGCACCUGGAAUUCUCGGGUGCCAA
RNA 2: UGGAGUGUGACAAUGGUGUUUG
DNA 1: GATCGTCGGACTGTAGAACTC
DNA 2: TTGGCACCCGAGAATTCCA
modifications: constant regions annealed to DNA blockers; guide miR-122 5' phosphate
B17: GCACTTTG (ssRNA)
RNA 1: GAGUUCUACAGUCCGACGAUCCCAACGCACUUUGCACCUGGAAUUCUCGGGUGCCAA
RNA 2: UGGAGUGUGACAAUGGUGUUUG
DNA 1: GATCGTCGGACTGTAGAACTC
DNA 2: TTGGCACCCGAGAATTCCA
modifications: constant regions annealed to DNA blockers; guide miR-122 5' phosphate
B18: ACGTTTCG (ssRNA)
RNA 1: GAGUUCUACAGUCCGACGAUCCCAACACGUUUCGCACCUGGAAUUCUCGGGUGCCAA
RNA 2: UGGAGUGUGACAAUGGUGUUUG
DNA 1: GATCGTCGGACTGTAGAACTC
DNA 2: TTGGCACCCGAGAATTCCA
modifications: constant regions annealed to DNA blockers; guide miR-122 5' phosphate
B19: GTACCCTG (ssRNA)
RNA 1: GAGUUCUACAGUCCGACGAUCCCAACGUACCCUGCACCUGGAAUUCUCGGGUGCCAA
RNA 2: UGGAGUGUGACAAUGGUGUUUG
DNA 1: GATCGTCGGACTGTAGAACTC
DNA 2: TTGGCACCCGAGAATTCCA
modifications: constant regions annealed to DNA blockers; guide miR-122 5' phosphate
B20: ACGCCCTG (ssRNA)
RNA 1: GAGUUCUACAGUCCGACGAUCCCAACACGCCCUGCACCUGGAAUUCUCGGGUGCCAA
RNA 2: UGGAGUGUGACAAUGGUGUUUG
DNA 1: GATCGTCGGACTGTAGAACTC
DNA 2: TTGGCACCCGAGAATTCCA
modifications: constant regions annealed to DNA blockers; guide miR-122 5' phosphate
B21: ACGCTTTG (ssRNA)
RNA 1: GAGUUCUACAGUCCGACGAUCCCAACACGCUUUGCACCUGGAAUUCUCGGGUGCCAA
RNA 2: UGGAGUGUGACAAUGGUGUUUG
DNA 1: GATCGTCGGACTGTAGAACTC
DNA 2: TTGGCACCCGAGAATTCCA
modifications: constant regions annealed to DNA blockers; guide miR-122 5' phosphate
B22: ACGTCCCG (ssRNA)
RNA 1: GAGUUCUACAGUCCGACGAUCCCAACACGUCCCGCACCUGGAAUUCUCGGGUGCCAA
RNA 2: UGGAGUGUGACAAUGGUGUUUG
DNA 1: GATCGTCGGACTGTAGAACTC
DNA 2: TTGGCACCCGAGAATTCCA
modifications: constant regions annealed to DNA blockers; guide miR-122 5' phosphate
B23: ATATTCTG (ssRNA)
RNA 1: GAGUUCUACAGUCCGACGAUCCCAACAUAUUCUGCACCUGGAAUUCUCGGGUGCCAA
RNA 2: UGGAGUGUGACAAUGGUGUUUG
DNA 1: GATCGTCGGACTGTAGAACTC
DNA 2: TTGGCACCCGAGAATTCCA
modifications: constant regions annealed to DNA blockers; guide miR-122 5' phosphate

target: AGO2 L192P (Homo sapiens, UniProt Q9UKV8 1-859, L192P;S387D;S824A;S828D;S831D;S834A); test: RNA Bind-n-Seq (nitrocellulose filter binding and sequencing); miR-122 guide loaded in AGO2; 60 min incubation; 30 mM Tris pH 8.0, 100 mM potassium acetate, 2 mM magnesium acetate, 0.5 mM TCEP, 0.005% NP-40, 0.01 mg/ml yeast tRNA; 3 nM AGO2-miR-122, 100 nM RNA library; 60; high values mean tight binding; details: protein: recombinant; tags: His6 (N-terminal, pFastBac HTA)
Sequence (Q9UKV8 whole entry L192P/S387D/S824A/S828D/S831D/S834A): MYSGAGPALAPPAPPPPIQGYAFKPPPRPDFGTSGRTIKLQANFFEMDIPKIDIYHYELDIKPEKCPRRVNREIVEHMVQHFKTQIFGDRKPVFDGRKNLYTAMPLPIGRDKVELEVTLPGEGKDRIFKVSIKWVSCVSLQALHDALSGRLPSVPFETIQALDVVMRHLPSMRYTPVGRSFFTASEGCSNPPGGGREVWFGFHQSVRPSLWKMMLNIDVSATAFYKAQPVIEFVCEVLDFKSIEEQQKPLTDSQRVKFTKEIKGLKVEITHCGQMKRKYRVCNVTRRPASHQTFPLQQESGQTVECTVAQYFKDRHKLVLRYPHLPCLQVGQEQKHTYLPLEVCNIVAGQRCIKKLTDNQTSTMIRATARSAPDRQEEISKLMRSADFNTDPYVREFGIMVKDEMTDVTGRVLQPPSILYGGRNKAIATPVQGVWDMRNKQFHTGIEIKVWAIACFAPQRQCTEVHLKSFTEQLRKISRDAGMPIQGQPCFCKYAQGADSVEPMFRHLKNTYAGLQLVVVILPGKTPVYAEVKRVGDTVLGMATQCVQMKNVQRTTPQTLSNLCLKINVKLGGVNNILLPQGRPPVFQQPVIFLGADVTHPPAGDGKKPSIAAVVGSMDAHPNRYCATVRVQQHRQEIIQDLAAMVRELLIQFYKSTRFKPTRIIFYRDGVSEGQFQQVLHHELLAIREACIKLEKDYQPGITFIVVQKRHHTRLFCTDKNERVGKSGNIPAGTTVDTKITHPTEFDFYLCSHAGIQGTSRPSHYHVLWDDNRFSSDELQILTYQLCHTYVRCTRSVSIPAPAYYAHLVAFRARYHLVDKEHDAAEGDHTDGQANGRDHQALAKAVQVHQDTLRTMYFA
Procedure, shortened: (§1)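 His-tagged AGO2 was expressed in Sf9 insect cells by baculovirus, loaded with a synthetic guide RNA, and purified by Ni-NTA and a biotinylated capture oligo. Bound RNA was extracted, reverse-transcribed, barcode-amplified and Illumina-sequenced. Fold enrichment is each sequence's read fraction divided by its input-library read fraction.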

| Binder | binding signal |
| --- | --- |
| B1 | 0.382 fold enrichment over input |
| B2 | 0.475 fold enrichment over input |
| B3 | 0.418 fold enrichment over input |
| B4 | 0.414 fold enrichment over input |
| B5 | 0.34 fold enrichment over input |
| B6 | 0.362 fold enrichment over input |
| B7 | 0.445 fold enrichment over input |
| B8 | 0.333 fold enrichment over input |
| B9 | 0.457 fold enrichment over input |
| B10 | 0.384 fold enrichment over input |
| B11 | 0.36 fold enrichment over input |
| B12 | 0.344 fold enrichment over input |
| B13 | 0.359 fold enrichment over input |
| B14 | 0.381 fold enrichment over input |
| B15 | 0.435 fold enrichment over input |
| B16 | 0.376 fold enrichment over input |
| B17 | 0.325 fold enrichment over input |
| B18 | 0.338 fold enrichment over input |
| B19 | 0.344 fold enrichment over input |
| B20 | 0.4 fold enrichment over input |
| B21 | 0.36 fold enrichment over input |
| B22 | 0.332 fold enrichment over input |
| B23 | 0.389 fold enrichment over input |

target: AGO2 A367P (Homo sapiens, UniProt Q9UKV8 1-859, A367P;S387D;S824A;S828D;S831D;S834A); test: as above; details: protein: recombinant; tags: His6 (N-terminal, pFastBac HTA)
Sequence (Q9UKV8 whole entry A367P/S387D/S824A/S828D/S831D/S834A): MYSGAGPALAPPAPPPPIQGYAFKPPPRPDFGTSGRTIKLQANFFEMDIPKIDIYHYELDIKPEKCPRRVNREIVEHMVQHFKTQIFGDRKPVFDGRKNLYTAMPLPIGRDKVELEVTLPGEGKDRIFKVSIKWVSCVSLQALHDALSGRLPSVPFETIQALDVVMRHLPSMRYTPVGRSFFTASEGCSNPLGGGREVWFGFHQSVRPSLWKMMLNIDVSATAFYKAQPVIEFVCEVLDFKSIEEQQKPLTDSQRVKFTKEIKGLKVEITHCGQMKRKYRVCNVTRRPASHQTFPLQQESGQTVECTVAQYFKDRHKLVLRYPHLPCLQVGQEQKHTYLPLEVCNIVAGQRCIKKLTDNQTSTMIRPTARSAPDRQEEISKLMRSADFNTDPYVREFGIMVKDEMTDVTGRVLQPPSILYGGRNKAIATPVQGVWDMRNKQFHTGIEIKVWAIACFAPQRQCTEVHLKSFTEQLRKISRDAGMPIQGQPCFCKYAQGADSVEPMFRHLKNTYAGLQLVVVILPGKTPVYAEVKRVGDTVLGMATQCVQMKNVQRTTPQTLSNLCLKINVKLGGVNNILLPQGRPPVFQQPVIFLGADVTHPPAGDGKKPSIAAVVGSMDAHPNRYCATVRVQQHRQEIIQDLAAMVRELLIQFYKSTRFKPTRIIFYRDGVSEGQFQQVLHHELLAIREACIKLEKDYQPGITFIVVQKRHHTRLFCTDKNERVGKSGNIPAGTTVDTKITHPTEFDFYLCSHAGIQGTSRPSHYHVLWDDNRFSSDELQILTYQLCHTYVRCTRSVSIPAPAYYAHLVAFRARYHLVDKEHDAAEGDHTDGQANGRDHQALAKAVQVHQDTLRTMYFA
Procedure, shortened: as §1

| Binder | binding signal |
| --- | --- |
| B1 | 0.14 fold enrichment over input |
| B2 | 0.166 fold enrichment over input |
| B3 | 0.125 fold enrichment over input |
| B4 | 0.135 fold enrichment over input |
| B5 | 0.134 fold enrichment over input |
| B6 | 0.132 fold enrichment over input |
| B7 | 0.167 fold enrichment over input |
| B8 | 0.128 fold enrichment over input |
| B9 | 0.174 fold enrichment over input |
| B10 | 0.131 fold enrichment over input |
| B11 | 0.133 fold enrichment over input |
| B12 | 0.126 fold enrichment over input |
| B13 | 0.137 fold enrichment over input |
| B14 | 0.127 fold enrichment over input |
| B15 | 0.156 fold enrichment over input |
| B16 | 0.14 fold enrichment over input |
| B17 | 0.126 fold enrichment over input |
| B18 | 0.13 fold enrichment over input |
| B19 | 0.129 fold enrichment over input |
| B20 | 0.147 fold enrichment over input |
| B21 | 0.134 fold enrichment over input |
| B22 | 0.141 fold enrichment over input |
| B23 | 0.137 fold enrichment over input |

target: AGO2 T357M (Homo sapiens, UniProt Q9UKV8 1-859, T357M;S387D;S824A;S828D;S831D;S834A); test: as above; details: protein: recombinant; tags: His6 (N-terminal, pFastBac HTA)
Sequence (Q9UKV8 whole entry T357M/S387D/S824A/S828D/S831D/S834A): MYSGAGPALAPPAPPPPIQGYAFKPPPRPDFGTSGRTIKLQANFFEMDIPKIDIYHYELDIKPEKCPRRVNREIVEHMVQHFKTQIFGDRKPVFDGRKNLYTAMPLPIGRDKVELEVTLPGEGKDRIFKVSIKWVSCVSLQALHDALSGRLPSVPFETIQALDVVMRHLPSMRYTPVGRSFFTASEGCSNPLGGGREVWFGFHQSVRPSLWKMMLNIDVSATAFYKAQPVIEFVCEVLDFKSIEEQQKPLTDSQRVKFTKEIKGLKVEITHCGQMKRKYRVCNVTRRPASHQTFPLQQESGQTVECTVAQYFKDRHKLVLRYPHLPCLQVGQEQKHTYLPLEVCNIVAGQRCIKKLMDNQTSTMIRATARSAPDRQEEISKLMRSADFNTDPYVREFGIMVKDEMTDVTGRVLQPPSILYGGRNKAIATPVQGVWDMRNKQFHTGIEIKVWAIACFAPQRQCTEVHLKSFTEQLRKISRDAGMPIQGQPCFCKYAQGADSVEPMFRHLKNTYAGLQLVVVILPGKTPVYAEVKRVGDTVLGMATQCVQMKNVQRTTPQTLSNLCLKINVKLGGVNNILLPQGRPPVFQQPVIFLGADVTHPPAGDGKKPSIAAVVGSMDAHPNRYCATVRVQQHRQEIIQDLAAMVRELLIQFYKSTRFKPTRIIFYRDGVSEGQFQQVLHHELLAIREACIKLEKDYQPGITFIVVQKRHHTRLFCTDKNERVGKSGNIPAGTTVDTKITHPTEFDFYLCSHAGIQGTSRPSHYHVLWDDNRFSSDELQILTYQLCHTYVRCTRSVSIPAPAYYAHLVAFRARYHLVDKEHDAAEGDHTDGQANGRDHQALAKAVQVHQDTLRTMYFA
Procedure, shortened: as §1

| Binder | binding signal |
| --- | --- |
| B1 | 0.471 fold enrichment over input |
| B2 | 0.561 fold enrichment over input |
| B3 | 0.573 fold enrichment over input |
| B4 | 0.6 fold enrichment over input |
| B5 | 0.474 fold enrichment over input |
| B6 | 0.487 fold enrichment over input |
| B7 | 0.599 fold enrichment over input |
| B8 | 0.424 fold enrichment over input |
| B9 | 0.596 fold enrichment over input |
| B10 | 0.514 fold enrichment over input |
| B11 | 0.483 fold enrichment over input |
| B12 | 0.447 fold enrichment over input |
| B13 | 0.44 fold enrichment over input |
| B14 | 0.515 fold enrichment over input |
| B15 | 0.531 fold enrichment over input |
| B16 | 0.486 fold enrichment over input |
| B17 | 0.452 fold enrichment over input |
| B18 | 0.445 fold enrichment over input |
| B19 | 0.483 fold enrichment over input |
| B20 | 0.519 fold enrichment over input |
| B21 | 0.52 fold enrichment over input |
| B22 | 0.443 fold enrichment over input |
| B23 | 0.54 fold enrichment over input |
